Active and inactive are the calls of the source. The calls were made as follows: active = hit-call score of the fitted dose curve at least 0.9, where 1 is the maximum; inactive = score below 0.9.
test: CCTE_Harrill_HTTr_Apoptosis_MCF7: CCTE's 6-hour Apoptosis Assessment for the High-Throughput Transcriptomics (HTTr) Platform, in MCF-7 cells cultured in DMEM + 10% fetal bovine serum, Harrill Lab (AID 2284011)
Method in brief: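 Apoptosis in MCF-7 cells grown in DMEM with 10% fetal bovine serum was scored after a six hour exposure by high content imaging of caspase-3/7 activation (CellEvent Caspase 3/7 Green), with DMSO serving as negative control and baseline.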

| SMILES | outcome | AC50 |
| --- | --- | --- |
| O=c1c(-c2ccc(O)cc2)coc2cc(O)ccc12 | inactive | – |
| O=C(O)c1ccccc1C(c1ccc(O)cc1)c1ccc(O)cc1 | inactive | – |
| O=C1OC2(c3ccccc31)c1cc(Br)c(O)c(Br)c1Oc1c2cc(Br)c(O)c1Br | – | 1.92 µM (active) |
| CCc1ccc(CCOc2ccc(CC3SC(=O)NC3=O)cc2)nc1 (stereo not drawn) | inactive | – |
| N#C[C@@H]1CC(F)(F)CN1C(=O)CNC1CC2CCC(C1)N2c1ncccn1 (stereo partly drawn) | inactive | – |
| OC1CCC(C2CCCCC2)CC1 (stereo not drawn) | inactive | – |
| Cc1oc(-c2ccccc2)nc1CCOc1ccc(C[C@H](Nc2ccccc2C(=O)c2ccccc2)C(=O)O)cc1 | inactive | – |
| CC(C)CCCCCCOC(=O)CCCCC(=O)OCCCCCCC(C)C | inactive | – |
| CCCCCCCCC(=O)O | inactive | – |
| CC(O)CO (stereo not drawn) | inactive | – |
| CCC(=C(c1ccc(O)cc1)c1ccc(OCCN(C)C)cc1)c1ccccc1 | – | 35.7 µM (active) |
| Cc1cc(CCN2CCN(c3nsc4ccccc34)CC2)cc2c1NC(=O)CC2(C)C | – | 63.6 µM (active) |
| COc1ccc([N+](=O)[O-])cc1N | inactive | – |
| OCCC(F)(F)C(F)(F)C(F)(F)C(F)(F)C(F)(F)C(F)(F)C(F)(F)C(F)(F)F | inactive | – |
| CCCCCCCC(=O)O | inactive | – |
| NC(=O)N(O)[C@@H]1C=C[C@H](Oc2cccc(Oc3ccc(F)cc3)c2)C1 | inactive | – |
| CC#C[C@]1(O)CC[C@H]2[C@@H]3CCC4=CC(=O)CCC4=C3[C@@H](c3ccc(N(C)C)cc3)C[C@@]21C | inactive | – |
| Oc1cccc(O)c1 | inactive | – |
| Nc1cccc2c(N)cccc12 | inactive | – |
| OC1CCCCC1 | inactive | – |
| CC(=O)NC1(c2cccc(F)c2)CCN(CC[C@@]2(c3ccc(Cl)c(Cl)c3)CN(c3ccccc3)C(=O)CO2)CC1 | inactive | – |
| Oc1cc2ccccc2c2ccccc12 | inactive | – |
| CCCCCCCCCCCCN1CCCC1=O | inactive | – |
| CC(O)C(=O)O (stereo not drawn) | inactive | – |
| CN1CCN(c2ccccc2/C=C2\SCCN(c3ccc(Cl)c(Cl)c3)C2=O)CC1 | inactive | – |
| CC(C)(C)CC(C)(C)c1ccc(O)c(-n2nc3ccccc3n2)c1 | inactive | – |
| CC[C@H](c1ccc(O)cc1)[C@@H](CC)c1ccc(O)cc1 | inactive | – |
| CCCCCCCCCCCCc1ccccc1S(=O)(=O)O | inactive | – |

From PubChem BioAssay (EPA / NIEHS)
